# Screens from PubChem BioAssay.
# Pf growth 48h – Primary qHTS for delayed death inhibitors of the malarial parasite plastid, 48 hour incubation; P. falciparum luciferase growth in erythrocytes, 48 h; Potency, µM (top dose mostly 28.7 µM), without a hit: at the top dose activity change, negative = inhibition, actives largely listed as inhibitors; 310,000 tested, 5.9% active; active means well fitted inhibition curve with a large enough effect; inconclusive means small, poorly fitted or top-dose-only effect, or another doubt; inactive means no such curve, though single readings can be large or run the other way; further: potency means the concentration at half of the fitted maximal effect; on the % scale 0 is the no-effect control and ±100 the full control effect
#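 Erythrocytes infected with P. falciparum carrying an integrated firefly luciferase reporter (2% hematocrit, 0.1% parasitemia final) were exposed to compounds in RPMI 1640 with 0.5% Albumax at 37 C, 5% CO2. Growth inhibition was scored as reduced luminescence.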
# SARS PLpro yeast – qHTS of Yeast-based Assay for SARS-CoV PLP. S. cerevisiae expressing SARS-CoV PLpro, growth rescue. Potency, µM (doses to about 32.9 µM), without a hit: top-dose activity, positive = growth rescue, most hits filed as activators. 330,000 tested, 0.19% active. AID 485353, 2010; further: potency means the concentration at half of the fitted maximal effect; 0% is about no effect; nearly all actives have a fitted effect of over 55% in size
# Pf growth 96h – Primary qHTS for delayed death inhibitors of the malarial parasite plastid, 96 hour incubation | AID 504834, 2011 | Potency, µM (highest dose often 28.7 µM), for inactives: top-dose activity change, negative = inhibition, hits mostly inhibitors | 320,000 tested, 6.9% active | P. falciparum luciferase reporter growth, 96 h; active means well fitted inhibition curve with a large enough effect; inconclusive means small, poorly fitted or top-dose-only effect, or another doubt; inactive means no such curve, though single readings can be large or run the other way; further: potency means the concentration at half of the fitted maximal effect; on the % scale 0 is the no-effect control and ±100 the full control effect
#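 P. falciparum expressing integrated firefly luciferase grown in erythrocytes (2% hematocrit, 0.05% parasitemia final) with compounds for 96 hours at 37 C, 5% CO2. Growth inhibition read as loss of luminescence after adding luciferase detection reagent.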
# Shiga toxin inh – A qHTS for Small Molecule Inhibitors of Shiga Toxin | AID 2315, 2010 | Vero cells, Shiga toxin protein synthesis inhibition reporter | 290,000 tested, 9.2% active | inhibition, % at 38.7 µM; in the data active means inhibition mostly above about 28%, no sharp cut-off; inactive means mostly below about 43%; further: 0% is about no effect
# CHX counter – Cycloheximide Counterscreen for Small Molecule Inhibitors of Shiga Toxin. AID 2314, 2010. 300,000 tested, 12% active. max response, %. cell reporter, cycloheximide protein synthesis inhibition counterscreen; in the data active means max response mostly above about 13%, no sharp cut-off; inactive means mostly below about 14%; further: read at 38.3 µM for the half of the compounds with a filed dose; 0% is about no effect
# NS1 function inh – qHTS Assay for Inhibitors of Influenza NS1 Protein Function | Potency, µM (titrated, usually from 46.1 µM), without a hit: top-dose activity, positive = more growth | 270,000 tested, 0.4% active | AID 2326, 2010; further: potency means the concentration at half of the fitted maximal effect; actives are rising curves; nearly all actives have a fitted effect of over 50% in size
#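 In this qHTS, NS1 from influenza A is expressed in budding yeast, where it slows growth. Cells are switched from glucose to 2% galactose medium (pH 6.0, -URA), treated with compound, and growth recovery is read at OD600.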
# Numbers without * were called inactive; ? = inconclusive; . = no result shown; + = active, no number; [ ] = dose if it differs, or a comment. Sampled rows, rich in hits. Any-hit rate of the full collection: about 21%. Unless noted, the call rests on the fitted dose curve.
SMILES,Pf growth 48h,SARS PLpro yeast,Pf growth 96h,Shiga toxin inh,CHX counter,NS1 function inh
Nc1ccc(Sc2ccc([N+](=O)[O-])cc2)cc1,-13%,-3%,12µM*,49,-1,.
COCCCNC(=O)Cn1ccc(NC(=O)OCc2ccccc2)nc1=O,51%,4%,27%,.,.,.
Clc1ccc2nnnc(-c3ccccc3)c2c1,?,-39%,?,98*,52*,-24%
Cc1ccc(NC(=O)CSc2nnc(-c3cccnc3)n2CCN2CCCCC2)cc1,16%,-4%,23%,-8,-2,-6%
Cc1cc(C)nc(/N=C(\N)Nc2ccc(OCCC(C)C)cc2)n1,10µM*,1%,?,-7,0,-2%
O=C(CN(C(=O)Cn1nnc(-c2ccc(F)cc2)n1)c1ccc(F)cc1)NC1CCCC1,?,1%,?,-7,2,4%
O=C(/C=C/c1ccccc1)N1CCC(Cc2ccccc2)CC1,?,-6%,8.3µM*,41,30,-75%
COc1ccccc1N1CCN(C(=O)CN2C(=O)C3CCCCC3C2=O)CC1 (stereo unspecified),8%,-1%,21%,77*,28*,4%
CC(=N\NC(=O)c1ccccc1)/C(=N/O)C(=O)Nc1ccccc1,-12%,-9%,0%,23,-2,-2%
O=C(Nc1cccnc1)c1cc2c(ccc3ccccc32)o1,6%,.,171%,40*,57*,-6%
NS(=O)(=O)c1ccc(CNC(=O)c2cc(=O)c3ccccc3o2)cc1,.,9%,21%,7,-12,-1%
Cc1ccc(N(CC(=O)NCc2ccco2)C(=O)CCC(=O)Nc2nccs2)cc1C,-10%,2%,79%,-7,-3,12%
COCCCn1c(SCC(=O)NC2CCCCC2)nnc1-c1ccco1,10%,0%,2.3µM*,1,-4,4%
CN(C)Cc1c(O)ccc2[nH]cnc12,7%,0%,.,-11,-2,?
CCOC(=O)CN1C(c2ccc(O)cc2)Nc2ccc(Br)cc2C1c1ccccc1 (stereo unspecified),?,-38%,3.3µM*,-9,-6,-10%
CCOC(=O)N1CCN(CC(=O)N2c3ccccc3CCc3ccccc32)CC1,5%[5.75 µM],0%,?,14,-2,.
Cc1nc2nc(SCc3ccc([N+](=O)[O-])cc3)[nH]c2cc1Br,-3%,0%,2%,1,-2,2%
O=C(Nc1cccnc1)c1ccccc1-c1ccccc1,-6%,0%,399%,-12,-1,8%
CSc1cccc(NC(=O)COc2ccccc2C)c1,13%,-1%,30%,47*,16*,.
COc1cc(N)c(Cc2nccc3cc(OC)c(OC)cc23)cc1OC,?,-1%,6.6µM*,-5,-5,6%
CCNC(=S)N/N=C(\C)c1ccc2ccccc2c1OC(F)F,10µM*,-1%,?,-6,-2,.
COc1ccccc1NC(=S)N1CCN(C(=O)C2CCCO2)CC1 (stereo unspecified),-2%,0%,96%,-2,1,0%
COc1ccc(OC)c(-c2csc(NC(=O)CSCc3c(C)noc3C)n2)c1,?,-4%,?,.,.,.
COc1ccc(-n2c(=S)[nH]c3cc(C(=O)N4CCN(c5ccccc5)CC4)ccc3c2=O)cc1,-9%,13%,2.1µM*,-6,-5,11%
CNC(=O)N(O)C1N(c2ccccc2)C(=S)SC1(C)C (stereo unspecified),0%,18%,2.1µM*,-9,7,14%
SMILES,Pf growth 48h,SARS PLpro yeast,Pf growth 96h,Shiga toxin inh,CHX counter,NS1 function inh
CC(C)Cn1c(=O)c(C2=NS(=O)(=O)c3ccccc3N2)c(O)c2ccccc21,.,.,.,.,.,-3%
CCN(CC)S(=O)(=O)c1ccc(-c2nnc(SCC(=O)Nc3cc(OC)cc(OC)c3)o2)cc1,13µM*,2%,.,-18,-2,7%
C/C(=N\NC(=S)NCc1ccccc1)c1ccccc1F,?,23%,-28%,46*,23,.
CCOc1ccccc1N1CCN(C(=O)c2cn(CC3CCCCC3)nn2)CC1,11%,-9%,?,142*,37*,-26%
CN(C)S(=O)(=O)Oc1ccsc1C(=O)Nc1cccc(Cl)c1,1.7µM*,-22%,?,16,2,-6%
Cn1c(SCC(=O)NNC(=O)c2ccccc2O)nnc1-c1ccccc1,3%,?,33%,-3,10,-2%
CC(OC(=O)/C=C/c1cccc(Cl)c1)C(=O)NC1CCCCC1C (stereo unspecified),38%,-1%,37%,.,.,.
COc1ccc(C2c3ccc4ccccc4c3Oc3ncn(CCO)c(=N)c32)cc1OC (stereo unspecified),10µM*,0%,?,-9,-3,1%
O=C(Nc1nc(-c2ccccc2)cs1)C1CCCCN1S(=O)(=O)c1ccccc1 (stereo unspecified),?,-3%,53%,-13,8,-16%
COc1ccc(C(CNc2ccc(C(F)(F)F)cn2)N(C)C)cc1OC (stereo unspecified),-16%,-2%,?,-9,-2,-12%
Brc1cccc(OCCCNC2CCCC2)c1,?,1%,12µM*,-5,-3,22%
CC1CCN(CCCCOc2ccc(Br)cc2)CC1,-19%,-38%,-1%,2,-1,-4%
CCn1c(CSCc2ccc(Cl)cc2)nnc1SCC(=O)Nc1cccc(C(=O)O)c1,47%,0%,-16%[5.75 µM],-7,-2,12%
COc1ccc(NC(=S)N2CCC(C(=O)c3ccc(C)cc3)CC2)cc1,?,15%,64%,-1,8.9*,-17%
O=C(NCCc1ccccn1)c1ccc(OC(F)F)cc1,311%,-4%,472%,75*,25*,.
CC(C)(C)n1nnnc1C(c1cccs1)N(Cc1ccc(Cl)cc1)CC1CCCO1 (stereo unspecified),13µM*,.,?,17,11,-1%
Cc1ccc(N2CCN(C(=S)c3ccc(N(C)C)cc3)CC2)cc1,?,-13%,29%,+,59*,-49%
CCOC(=O)c1cc(-c2cccs2)nc2onc(C)c12,.,4%,?,25,-2,-8%
Cc1cc(C)nc(N/N=C2/CCCC/C2=C\c2ccccc2)n1,?,0%,?,8,8,.
